# Source: PubChem BioAssay
# Hits are enriched below; roughly 6.5% of the tested compounds scored in any of these assays.
# Vaccinia mCherry – vaccinia inhibition (mCherry reporter); Vaccinia virus mCherry reporter infection, fluorescence; Potency, µM (series often up to 36.5 µM), usual class: inhibitors; 310,000 compounds, 0.63% hits; calls by dose curve; tested in A549 cells; further: nearly all actives have a fitted effect of over 35% in size
# FMDV inh – foot and mouth disease virus antiviral activity; FMDV antiviral cell-based qHTS; Potency, µM (titrated, usually from 57.9 µM), actives largely listed as inhibitors; 410,000 compounds, 1.2% hits; calls by dose curve; tested in HEK293T cells; further: read-out not given here; nearly all actives have a fitted effect of over 45% in size
# LASV entry inh – inhibitors of Lassa virus binding or cell entry | Lassa virus pseudotype entry inhibition, cell reporter | Potency, µM (highest dose often 37.9 µM), actives largely listed as inhibitors | 300,000 compounds, 1.2% hits | AID 540256; calls by dose curve; tested in HEK293 cells; further: nearly all actives have a fitted effect of over 50% in size
# HCMV inh – inhibitors of human cytomegalovirus | HFF cells, HCMV-luciferase reporter, 72 h; hits give low values | activity change, negative = inhibition, % at 57.5 µM | 410,000 compounds, 4.5% hits; in the data active means activity change below about -60%; inconclusive means no clear call, values can overlap the other calls; inactive means above about -39%
#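 Luciferase read-out from HCMV-luciferase-infected HFFs (MOI 1 PFU/cell) 72 h post infection at 37C; compounds added after 16 h cell attachment; activity normalized between buffer-only basal and Salinomycin (10uM) inhibitor controls.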
# MARV entry inh – inhibitors of Marburg virus binding or cell entry; Marburg virus pseudotyped entry inhibition, cell reporter; Potency, µM (doses to about 37.8 µM), most hits filed as inhibitors; 300,000 compounds, 1.8% hits; AID 540276; calls by dose curve; tested in HEK293 cells
# Vaccinia Venus – inhibitors of vaccinia virus (Venus reporter) | 330,000 compounds, 0.46% hits | Vaccinia virus Venus reporter expression, fluorescence | AID 720580 | Potency, µM (titrated, usually from 36.5 µM), most hits filed as inhibitors; calls by dose curve; tested in A549 cells; further: nearly all actives have a fitted effect of over 30% in size
# Hits are given with their value; i = inactive; ? = inconclusive; nt = no result given; + = active, no number; ! = repeats disagree; [ ] = remark or other dose.
SMILES,Vaccinia mCherry,FMDV inh,LASV entry inh,HCMV inh,MARV entry inh,Vaccinia Venus
Cc1cccc2cc(CN(Cc3cccs3)Cc3nnnn3Cc3ccccc3)c(=O)[nH]c12,i,nt,?,?,16µM,?
Cc1ccn2cc(-c3cccc([N+](=O)[O-])c3)nc2c1,i,i,4.47µM,i,?,i
CCc1ccc(Nc2ncc3c(n2)CC(C)CC3=O)cc1 (centres undefined),i,i,?,i,?,i
CCC(C)NS(=O)(=O)c1ccc(F)c(C(=O)Nc2c(F)cc(F)cc2Br)c1 (centres undefined),nt,i,nt,i,nt,nt
CCOc1ccc(-c2cc(NC(=O)Nc3ccc(Cl)cc3)c(C(=O)OC)s2)cc1,i,i,?,i,i,i
O=C(Nc1nc(-c2ccc(F)cc2)cs1)c1ccc(N2C(=O)CCC2=O)cc1,i,?,i,i,?,i
Cc1ccc(S(=O)(=O)N(Cc2ccccc2)c2ccccc2C(=O)N2CCCCC2)cc1,?,i,?,i,10µM,i
Cc1cccn2c(CNCC3(c4ccccc4)CCCC3)c(C(=O)N3CCOCC3)nc12,i,i,?,-101,8.9µM,i
Nc1nnc(SCCCC(=O)c2ccc(F)cc2)s1,i,i,i,i,i,i
CC1(C(=O)NCc2ccco2)Cc2c(-c3cccc(C(N)=O)c3)ccnc2O1 (centres undefined),i,i,nt,i,nt,i
COc1ccc(/C=C2/CCC(CN3CCOCC3)C2=O)cc1 (centres undefined),i,18µM,13µM,-98,?,i
COc1ccccc1N(C)C,i,nt,nt,nt,nt,i
CN(C)CC(=O)N[C@@H]1CC[C@@H](CC(=O)NCCN2CCCCC2)O[C@@H]1CO,i,i,nt,-100,nt,i
O=C1/C(=C/c2ccco2)SC(=S)N1CCC(=O)N1CCCCC1CCO (centres undefined),nt,i,nt,-91.8,nt,nt
COc1cc(C#Cc2c(-c3cncn3C)n(C)c3ccc(-c4ccc(OC)nc4)cc23)cc(OC)c1,?,?,nt,i,nt,28µM
Cc1ccc(NC(=O)Cn2c(O)c(N=NC(=O)c3cc4ccccc4cc3O)c3ccccc32)cc1,i,i,?,-101,?,i
Cc1cc(Nc2ccc(C)c(C)c2)c2ccccc2n1,?,i,i,-63.3,3.16µM,i
COc1ccc(CNC(=O)CCc2c(C)nc3cc(-c4ccc(OC)cc4OC)nn3c2C)cc1,i,i,i,i,i,i
Cc1ccccc1Cn1c(C)c(C(=O)NCCC#N)sc1=O,i,i,nt,i,nt,i
O=C(NCCCNc1ccc([N+](=O)[O-])cc1)C(F)(F)F,i,i,i,i,?,i
CCC1=Nc2cc(C(=O)NCc3ccco3)ccc2Sc2ccc(C)cc21,i,i,?,-75.4,i,?
O=C(NC1CCCC1)C1c2ccccc2OCC(=O)N1CCc1ccccc1 (centres undefined),i,i,nt,i,nt,i
Cc1ccc(CNC(=O)CCCn2nc(C)c3c(C)n(-c4ccccc4)nc3c2=O)cc1,i,7.08µM!,i,?,nt,i
Nc1cccc(/C=C/c2ccnc3ccccc23)c1,i,nt,nt,nt,nt,i
CSc1ccc(CCNC(=O)c2cc3cc(S(=O)(=O)N4CCCCC4)ccc3n2C)cc1,i,?,i,-66.8,nt,i
SMILES,Vaccinia mCherry,FMDV inh,LASV entry inh,HCMV inh,MARV entry inh,Vaccinia Venus
Cc1c(Cl)cccc1NC(=O)CN1C(=O)COc2ccc(S(=O)(=O)Nc3ccccc3)cc21,i,i,i,?,nt,i
O=C(O)CC(NC(=O)C1c2ccccc2Oc2ccccc21)c1ccc(Cl)cc1 (centres undefined),nt,i,nt,-88,nt,nt
Fc1ccc(CNC(=S)Nc2cccc(C(F)(F)F)c2)cc1,i,i,?,i,?,?
NC(c1csc(Nc2cnccn2)n1)C1CCCCC1 (centres undefined),i,i,nt,-68.4,nt,i
c1ccc(CCc2cccnc2)cc1,i,i,i,i,i,i
O=C1OC(c2ccc(O)cc2)(c2ccc(O)cc2)c2ccccc21,i,i,?,i,?,?
COc1cc(OC)c(C2C=CC(=O)CC2)c(OC)c1 (centres undefined),i,?,nt,i,nt,i
COC(=O)c1ccc(COc2ccccc2/C=C(\C#N)C(=O)Nc2ccccc2C)cc1,i,i,?,i,i,i
CC(=O)ON=C1C=CC(=C(C#N)c2ccccc2)C=C1,i,?,nt,-101,nt,i
COc1ccc(NC(=O)C2Cc3c(-c4ccccc4Oc4ccccc4)ccnc3O2)cc1OC (centres undefined),i,25µM,nt,-76,nt,i
CC(=O)Nc1ccc(NC(=O)c2csc([C@@H]3C[C@H](O)[C@@H](CO)O3)n2)cc1,i,i,nt,i,nt,i
O=C(NC1CCCCC1)C(c1ccc2ncccc2c1)N(Cc1ccccc1)C(=O)c1cccs1 (centres undefined),i,nt,i,-62,5.8µM,i
Cc1cc(N(C)NC(=S)Nc2ccccc2)nc(C)n1,i,i,i,-91,i,i
Cc1cc(C(=O)COC(=O)c2ccc3c(c2)NC(=O)CS3)c(C)n1CC1CCCO1 (centres undefined),i,28.2µM,i,i,?,i
Cc1ccc2[nH]c3c(NCCN4CCOCC4)ncnc3c2c1,i,i,?,i,i,i
CC(C)NC[C@@H](O)COc1ccccc1-n1cccc1,nt,i,nt,nt,nt,nt
COc1cc(/C=C(/C(=O)c2cccs2)c2nc3ccccc3[nH]2)cc(OC)c1O,nt,14.1µM,?,-102.4,i,nt
COc1ccc(S(=O)(=O)Nc2ccc(C)cc2)cc1N(C)S(=O)(=O)c1ccc(Cl)cc1,?,nt,?,-99,?,18µM
CCCCCNC(=O)C1(C)CCc2nc3ccccc3n21 (centres undefined),nt,nt,nt,i,nt,nt
COCCCNC(=O)c1sc2ncnc(N3CCc4ccccc4C3)c2c1C,nt,?,?,i,8.2µM,nt
CC(=O)c1nnn(-c2nc(C#N)nc(N3CCOCC3)n2)c1C,i,nt,nt,nt,nt,i
COc1cccc(/C=C/C(=O)OCC(=O)c2c[nH]c3ccccc23)c1OC,i,25µM,i,i,i,i
CC(=O)NC12CC3CC(C)(C1)CC(NC(C)=O)(C3)C2,i,i,i,-68.6,i,i
CCOC(=O)/C(=N/Nc1ccccc1)N1CCCc2ccccc21,i,?,i,-63,?,i
Cc1ccc(C(C(=O)NCC2CCCO2)N(C(=O)c2snc(C(N)=O)c2N)c2ccc3c(c2)OCCO3)cc1 (centres undefined),i,i,6.3µM,i,?,i
